# Reference: ChEMBL document CHEMBL1961873, “Compounds: GSK PKIS; Assays: Nanosyn kinase panel” (2012)
# Target: Non-receptor tyrosine-protein kinase TYK2 (Homo sapiens) (UniProt P29597);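 also: values are mean percent inhibition of TYK2 kinase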
# Settings: at 1 µM
# Chain of Non-receptor tyrosine-protein kinase TYK2 (Homo sapiens) (P29597 whole entry): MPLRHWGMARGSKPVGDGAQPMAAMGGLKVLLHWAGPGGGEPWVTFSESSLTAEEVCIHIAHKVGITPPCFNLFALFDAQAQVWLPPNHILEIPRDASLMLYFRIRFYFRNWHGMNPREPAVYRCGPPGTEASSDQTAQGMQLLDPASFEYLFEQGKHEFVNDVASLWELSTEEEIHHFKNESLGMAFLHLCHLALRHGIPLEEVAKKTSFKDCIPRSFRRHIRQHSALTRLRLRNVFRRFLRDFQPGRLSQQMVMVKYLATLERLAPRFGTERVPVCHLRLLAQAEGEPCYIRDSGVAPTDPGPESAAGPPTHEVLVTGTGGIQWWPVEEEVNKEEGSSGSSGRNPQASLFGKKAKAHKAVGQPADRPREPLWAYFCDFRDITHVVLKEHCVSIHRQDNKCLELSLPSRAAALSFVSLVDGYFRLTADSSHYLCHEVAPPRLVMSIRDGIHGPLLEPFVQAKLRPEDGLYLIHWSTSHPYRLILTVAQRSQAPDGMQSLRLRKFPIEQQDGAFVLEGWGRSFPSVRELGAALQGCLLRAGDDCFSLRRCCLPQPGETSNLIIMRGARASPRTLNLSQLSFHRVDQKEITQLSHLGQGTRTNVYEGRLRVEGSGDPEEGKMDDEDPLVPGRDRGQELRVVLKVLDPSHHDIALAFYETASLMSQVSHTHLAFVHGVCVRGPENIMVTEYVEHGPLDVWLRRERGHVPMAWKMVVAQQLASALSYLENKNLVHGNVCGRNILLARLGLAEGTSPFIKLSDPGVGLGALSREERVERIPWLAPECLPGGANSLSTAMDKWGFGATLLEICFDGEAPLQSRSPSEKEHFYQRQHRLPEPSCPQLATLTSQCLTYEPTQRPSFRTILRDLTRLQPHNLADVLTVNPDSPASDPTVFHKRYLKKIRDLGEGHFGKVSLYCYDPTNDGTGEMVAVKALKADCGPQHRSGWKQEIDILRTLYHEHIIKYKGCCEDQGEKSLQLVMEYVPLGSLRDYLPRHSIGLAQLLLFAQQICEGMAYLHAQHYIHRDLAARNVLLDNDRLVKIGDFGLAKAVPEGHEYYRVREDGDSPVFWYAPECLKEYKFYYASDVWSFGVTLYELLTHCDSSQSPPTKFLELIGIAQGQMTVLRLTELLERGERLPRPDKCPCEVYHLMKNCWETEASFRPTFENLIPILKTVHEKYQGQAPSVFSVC
row,SMILES,inhibition
1,COc1ccccc1Nc1ncc(-c2ccccc2)o1,-0.92%
2,Cc1nn(C)c2cc(N(C)c3ccnc(Nc4cccc(S(N)(=O)=O)c4)n3)ccc12,2.39%
3,CCn1c(-c2nonc2N)nc2cncc(C(=O)N3CC[C@H](N)C3)c21,-0.04%
4,O=C(Nc1n[nH]c2nc(-c3ccco3)c(Br)cc12)C1CC1,-1.51%
5,COc1ccc(-c2coc3ncnc(N)c23)cc1,-3.97%
6,O=C1NC(=O)C(c2cccc(Cl)c2)=C1Nc1ccc(O)c(Cl)c1,20%
7,CS(=O)(=O)CCNCc1ccc(-c2ccc3ncnc(Nc4ccc(OCc5cccc(F)c5)c(C(F)(F)F)c4)c3c2)o1,-3.56%
8,O=C1NC(=O)C(c2ccccc2Cl)=C1Nc1cccc(O)c1,-2.87%
9,COc1cc2ncn(-c3cc(OCc4ccccc4Cl)c(C(N)=O)s3)c2cc1OC,2.41%
10,Nc1ncnc2occ(-c3ccc(NC(=O)Nc4cccc(C(F)(F)F)c4)cc3)c12,-3.79%
11,COc1cc(C=NNc2ncnc3c2cnn3-c2ccccc2)ccc1O,0.57%
12,CC1=C(C(=O)Nc2ccc3[nH]ncc3c2)C(c2ccc(Cl)c(Cl)c2)CC(=O)N1 (configuration not stated),3.29%
13,NC(=O)c1ccc(-c2nc(-c3ccccn3)c(-c3ccc4c(c3)OCO4)[nH]2)cc1,-0.31%
14,COc1cccc(-n2ncc3c(N/N=C/c4cccc(F)c4)ncnc32)c1,-0.15%
15,Cc1nnc(-c2ccc(C)c(-c3ccc(C(=O)Nc4cccc(C#N)c4)cc3)c2)o1,-1.12%
16,N#Cc1c(NC(=O)c2cccc3ccccc23)sc2c1CCCC2,-3.92%
17,Cc1ccc(NC(=O)c2ccnc(N3CCCC3)c2)cc1-c1ccc(C(=O)NCC2CC2)cc1,-2.58%
18,COc1cc2ncn(-c3cc(OCc4ccccc4C(F)(F)F)c(C(N)=O)s3)c2cc1OC,-6.76%

# Target: T1, Tyrosine-protein kinase receptor TYRO3 (Homo sapiens) (UniProt Q06418);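 also: reported percentages are averaged inhibition values of TYRO3 kinase activity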
# T1 sequence (whole entry): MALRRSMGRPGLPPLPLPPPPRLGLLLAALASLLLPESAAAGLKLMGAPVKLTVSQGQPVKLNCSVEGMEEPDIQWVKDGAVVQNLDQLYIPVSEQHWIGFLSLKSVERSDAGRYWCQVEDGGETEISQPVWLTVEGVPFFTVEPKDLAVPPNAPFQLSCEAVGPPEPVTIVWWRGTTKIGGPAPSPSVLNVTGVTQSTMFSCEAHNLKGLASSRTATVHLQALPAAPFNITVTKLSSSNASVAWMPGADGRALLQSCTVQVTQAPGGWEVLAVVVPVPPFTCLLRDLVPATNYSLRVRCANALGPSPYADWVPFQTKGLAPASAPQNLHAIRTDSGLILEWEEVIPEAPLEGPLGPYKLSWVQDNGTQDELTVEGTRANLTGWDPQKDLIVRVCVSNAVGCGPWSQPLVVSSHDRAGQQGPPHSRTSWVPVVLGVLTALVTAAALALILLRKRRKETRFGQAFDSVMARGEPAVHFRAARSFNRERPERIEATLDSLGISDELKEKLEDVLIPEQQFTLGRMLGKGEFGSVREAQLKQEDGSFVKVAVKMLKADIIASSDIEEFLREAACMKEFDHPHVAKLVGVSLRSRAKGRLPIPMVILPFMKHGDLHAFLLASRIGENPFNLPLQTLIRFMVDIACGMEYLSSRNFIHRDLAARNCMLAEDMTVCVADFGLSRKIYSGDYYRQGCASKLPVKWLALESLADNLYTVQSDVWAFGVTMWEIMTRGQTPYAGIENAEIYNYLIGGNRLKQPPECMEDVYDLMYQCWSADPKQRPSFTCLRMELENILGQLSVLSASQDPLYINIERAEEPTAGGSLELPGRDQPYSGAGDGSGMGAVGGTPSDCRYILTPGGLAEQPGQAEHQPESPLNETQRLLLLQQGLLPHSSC
# Settings: at 0.1 µM
row,SMILES,inhibition
1,Fc1cccc(COc2ccc(Nc3ncnc4sc(-c5cccs5)cc34)cc2Cl)c1,0.54%
2,CC1=C(C(=O)Nc2ccc3[nH]ncc3c2)C(c2ccc(F)cc2)NC(=O)N1 (configuration not stated),1.55%
3,CCn1c(-c2nonc2N)nc2c(N3CCCC3)nccc21,-1.31%
4,NS(=O)(=O)c1ccc(N/N=C2\C(=O)Nc3ccc(C(=O)NCCc4c[nH]cn4)cc32)cc1,5.07%
5,CC(C)=Cc1cccc2c1/C(=N/Nc1ccc(S(N)(=O)=O)cc1)C(=O)N2,2.83%
6,COc1cc2ncn(-c3cc(O[C@H](C)c4ccccc4Cl)c(C(N)=O)s3)c2cc1OC,7.57%
7,COc1cc2ncn(-c3cc(O[C@@H](C)c4ccccc4Cl)c(C(N)=O)s3)c2cc1OC,2.45%
8,Fc1cccc(COc2ccc(Nc3ncnc4cc(-c5ccc[nH]5)sc34)cc2Cl)c1,2.87%
9,CN1CCC(C(=O)Nc2n[nH]c3nnc(-c4ccccc4)cc23)CC1,2.36%
10,Cn1cc(C=C2C(=O)Nc3cccnc32)c2ccccc21,2.36%
11,COc1ccc(-c2nn3ncccc3c2-c2ccnc(Nc3ccc(Cl)c(C(F)(F)F)c3)n2)cc1,0.79%
12,NC(=O)c1cccc(Nc2nccc(Nc3cccc4[nH]ncc34)n2)c1,9.98%
13,COc1ccc(-c2ccncc2)cc1C(N)=O,1.12%
14,CS(=O)(=O)CCN(CC#N)Cc1ccc(-c2ccc3ncnc(Nc4ccc(OCc5cccc(F)c5)c(Cl)c4)c3c2)o1,-1.18%
15,CNC(=O)c1cncc(/C=C/c2c(Cl)cccc2Cl)c1,1.91%
16,CCn1c(-c2nonc2N)nc2c(C#CC(C)(C)O)nc(CN3CCCC3)cc21,0.06%
17,COc1ccccc1Nc1ncc(-c2ccccc2)o1,1.91%

row,SMILES,inhibition
1,Cc1nn(C)c2cc(N(C)c3ccnc(Nc4cccc(S(N)(=O)=O)c4)n3)ccc12,6.07%
2,CCn1c(-c2nonc2N)nc2cncc(C(=O)N3CC[C@H](N)C3)c21,4.09%
3,O=C(Nc1n[nH]c2nc(-c3ccco3)c(Br)cc12)C1CC1,2.22%
4,COc1ccc(-c2coc3ncnc(N)c23)cc1,2.29%
5,O=C1NC(=O)C(c2cccc(Cl)c2)=C1Nc1ccc(O)c(Cl)c1,-0.43%
6,CS(=O)(=O)CCNCc1ccc(-c2ccc3ncnc(Nc4ccc(OCc5cccc(F)c5)c(C(F)(F)F)c4)c3c2)o1,3.52%
7,O=C1NC(=O)C(c2ccccc2Cl)=C1Nc1cccc(O)c1,1.29%
8,COc1cc2ncn(-c3cc(OCc4ccccc4Cl)c(C(N)=O)s3)c2cc1OC,1.87%
9,Nc1ncnc2occ(-c3ccc(NC(=O)Nc4cccc(C(F)(F)F)c4)cc3)c12,3.18%
10,COc1cc(C=NNc2ncnc3c2cnn3-c2ccccc2)ccc1O,5.56%
11,CC1=C(C(=O)Nc2ccc3[nH]ncc3c2)C(c2ccc(Cl)c(Cl)c2)CC(=O)N1 (configuration not stated),1.69%
12,NC(=O)c1ccc(-c2nc(-c3ccccn3)c(-c3ccc4c(c3)OCO4)[nH]2)cc1,2.08%
13,COc1cccc(-n2ncc3c(N/N=C/c4cccc(F)c4)ncnc32)c1,3.08%
14,Cc1nnc(-c2ccc(C)c(-c3ccc(C(=O)Nc4cccc(C#N)c4)cc3)c2)o1,1.94%
15,N#Cc1c(NC(=O)c2cccc3ccccc23)sc2c1CCCC2,2.98%
16,Cc1ccc(NC(=O)c2ccnc(N3CCCC3)c2)cc1-c1ccc(C(=O)NCC2CC2)cc1,2.24%
17,COc1cc2ncn(-c3cc(OCc4ccccc4C(F)(F)F)c(C(N)=O)s3)c2cc1OC,3.15%
